Where “and” joins values, the source holds several entries; their conditions need not be identical. Identical values can stand only once. Records with an inconclusive call do not appear. Where a call stands in place of a potency, no number is given. Calls of active or inactive are those of the source. Unless noted, calls follow the shape of the dose curve; as a rule, active = well fitted curve in the direction sought with a large enough effect; inconclusive = small, poorly fitted or top-dose-only effect, or another doubt; inactive = no such curve, though single readings can be large; an effect the other way counts as inactive or inconclusive.
Assays:
[1] = Cellular Toxicity (caspase-3) HUV-EC-C (AID 656)
Outline: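 Concentration-dependent caspase 3/7 induction was assessed in HUV-EC-C cells exposed for 16 hours. Data scaled between DMSO and tamoxifen (100 uM) controls.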

[2] = Cellular Toxicity (caspase-3) H-4-II-E (AID 663); conditions: Potency: caspase-3 activation;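 also: cells exposed to compound for 16 hr before readout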
Outline: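 Luminescence from caspase-cleaved aminoluciferin substrate, read 20 min after reagent addition, reports caspase 3/7 activation in rat H-4-II-E cells after 16 hr compound exposure. Normalized to DMSO (basal) and 100 uM tamoxifen (100%); AC50 from Hill fits.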

[3] = MultiTox-Fluor Cytotoxicity Assay - LYMP1-002 - Dead Cells (AID 960);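 also: cells exposed to compound for 16 h at 37 °C; nearly all actives have a fitted effect of over 60% in size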
Outline: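 LYMP1-002 cells 2500/well; 5 hr 37 C pre-incubation; compound 16 hr 37 C; MultiTox-Fluor reagent 60 min RT; dead-cell fluor Ex/Em 485/520. Norm. to DMSO (0%) vs 15 uM tetraoctylammonium bromide (100%); Hill AC50.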

[4] = Cell Viability - LYMP2-004 (AID 966); also: nearly all actives have a fitted effect of over 65% in size
Outline: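 Cells seeded 2500/well, rested 5 hr at 37 C, dosed across a concentration series, incubated 24 hr at 37 C, then CellTiter-Glo added for 30 min at room temperature and luminescence read. Hill fitting gave AC50.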

[5] = Cell Viability - LYMP2-005 (AID 967); also: series mostly up to about 92 µM
Outline: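 Luciferase-based ATP quantitation served as the viability measure in human lymphoblastoid LYMP2-005 cells exposed to test compounds for 24 h at 37 C in complete culture medium. Potency (AC50) was obtained by fitting concentration-response curves with the Hill equation.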

[6] = Cell Viability - LYMP2-013 (AID 970); also: series mostly up to about 92 µM; nearly all actives have a fitted effect of over 55% in size
Outline: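 qHTS; 2500 lymphoblastoid cells/well; 5 hr 37 C settle; cpd 24 hr 37 C; CellTiter-Glo, 30 min RT; luminescence. AC50 = Hill fit.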

[7] = Cell Viability - LYMP2-025 (AID 976); also: series mostly up to about 92 µM
Outline: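 Seed 2500 LYMP2-025 cells/well; 5 hr at 37 C; add compound; 24 hr at 37 C; add CellTiter-Glo; 30 min RT; read luminescence. AC50 from Hill-modelled concentration-response.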

[8] = Cell Viability - LYMP2-007 (AID 979);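 also: cells exposed to compound for 24 h before reading; nearly all actives have a fitted effect of over 60% in size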
Outline: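 Luminescent ATP signal (CellTiter-Glo) serves as the viability read-out after 24 hr compound treatment of lymphoblastoid cells in complete medium at 37 C. Concentration-response data were fitted to the Hill equation to give AC50 values.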

[9] = Cell Viability - LYMP2-014 (AID 983); also: series mostly up to about 92 µM; nearly all actives have a fitted effect of over 50% in size
Outline: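 Luminescent ATP signal (CellTiter-Glo, 30 min at room temperature) serves as the viability read-out after 24 hr compound exposure at 37 C. Cells were seeded at 2500 per well and settled 5 hr beforehand.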

[10] = Cell Viability - LYMP2-018 (AID 985); also: nearly all actives have a fitted effect of over 50% in size
Outline: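 Luminescent ATP signal (CellTiter-Glo, read after 30 min at room temperature) reports viable cells after 24 hr compound treatment at 37 C. Concentration-response data were fitted to the standard Hill equation for AC50.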

[11] = Cell Viability - LYMP2-022 (AID 987); also: nearly all actives have a fitted effect of over 55% in size
Outline: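 qHTS: human lymphoblastoid cells 2500/well; 5 hr 37 C; cpd added; 24 hr 37 C; CellTiter-Glo, 30 min RT; luminescence. AC50 via Hill fit; tetraoctylammonium bromide positive ctrl.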

[12] = Cell Viability - LYMP2-024 (AID 988); also: nearly all actives have a fitted effect of over 60% in size
Outline: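 Steps: seed 2500 cells/well, 5 hr 37 C; add compound, 24 hr 37 C; add CellTiter-Glo, 30 min room temperature; read luminescence. AC50 derived by Hill modelling of concentration-dependent ATP loss.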

[13] = qHTS assay for small molecule agonists of retinoid X receptor alpha signaling (AID 588544); conditions: HEK293T RXRa-UAS-bla, beta-lactamase reporter, 18 h; 530 nm emission
[14] = biological target: Thyroid hormone receptor beta (Homo sapiens) (UniProt P10828); assay: qHTS assay for small molecule agonists of thyroid hormone receptor beta signaling (AID 588545; calls by dose curve)
Thyroid hormone receptor beta (Homo sapiens), sequence (P10828 whole entry, looked up): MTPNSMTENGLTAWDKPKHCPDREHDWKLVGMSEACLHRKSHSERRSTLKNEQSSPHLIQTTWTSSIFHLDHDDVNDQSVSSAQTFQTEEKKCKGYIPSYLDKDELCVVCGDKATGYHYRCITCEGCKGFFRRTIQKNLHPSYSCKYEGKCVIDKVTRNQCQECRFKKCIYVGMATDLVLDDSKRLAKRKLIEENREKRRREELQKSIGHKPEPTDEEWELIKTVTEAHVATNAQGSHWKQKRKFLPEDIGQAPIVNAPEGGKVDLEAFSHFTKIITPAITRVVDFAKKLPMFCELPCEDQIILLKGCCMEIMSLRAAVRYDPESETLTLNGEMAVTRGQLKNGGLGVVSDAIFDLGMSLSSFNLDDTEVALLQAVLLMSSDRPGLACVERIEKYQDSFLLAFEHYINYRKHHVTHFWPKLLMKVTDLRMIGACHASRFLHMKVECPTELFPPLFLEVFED
Outline: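 Stimulation of a TR-driven beta-lactamase reporter was quantified in GripTite HEK 293 cells. Compound series ran for 18 hrs; curves were normalized to T3 and DMSO controls and fitted to yield EC50.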

[15] = qHTS assay for small molecule antagonists of retinoid X receptor alpha signaling (AID 588546); conditions: HEK293T RXRa-UAS-bla, beta-lactamase ratio, antagonist mode; measured here: W530 green channel, cytotoxicity proxy;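 also: cells stimulated with 9-cis-retinoic acid as agonist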
Outline: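 Beta-lactamase reporter inhibition, read as CCF4 fluorescence ratio (ex 405, em 460/530 nm) after 2 h at RT. HEK293T UAS-bla cells, 2500/well, were stimulated with 9-cis-RA at 500 or 100 nM final alongside test compound for 18 h at 37 C.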

[16] = biological target: Thyroid hormone receptor beta (Homo sapiens) (UniProt P10828); assay: qHTS assay for small molecule antagonists of thyroid hormone receptor beta signaling (AID 588547; active = well fitted inhibition curve with a large enough effect in the signal ratio, with a control signal flat, not every such curve was filed as active; the % refers to the signal ratio;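 also: cells stimulated with 0.4 nM T3 agonist during compound exposure; series mostly up to about 77 µM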); conditions: TR-UAS-bla HEK293, beta-lactamase ratio, antagonist mode, 18 h
Outline: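 TR-UAS-bla GripTite HEK293 cells in 2% charcoal/dextran FBS medium were preincubated 4 h at 37 C, given compound (0.59 nM to 92 uM) plus 0.4 nM T3 (final) for 18 h, then CCF4 for 2 h at RT; Hill fit gave IC50.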

[17] = biological target: Tumor necrosis factor (Homo sapiens) (UniProt P01375); assay: qHTS assay to identify small molecules that stimulate Tumor Necrosis Factor-alpha (TNF-alpha) secretion (AID 651757; active = well fitted curve in the direction sought with a large enough effect in the signal ratio; the % refers to the signal ratio)
Tumor necrosis factor (Homo sapiens), sequence (P01375 whole entry, looked up): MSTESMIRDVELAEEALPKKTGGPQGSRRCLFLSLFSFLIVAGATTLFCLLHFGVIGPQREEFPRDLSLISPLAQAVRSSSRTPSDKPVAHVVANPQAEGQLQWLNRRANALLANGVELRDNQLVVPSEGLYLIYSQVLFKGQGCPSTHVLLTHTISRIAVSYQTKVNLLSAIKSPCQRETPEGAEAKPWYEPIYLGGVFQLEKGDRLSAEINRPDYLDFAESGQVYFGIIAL
Outline: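 Read-out is HTRF, a TR-FRET sandwich of cryptate- and XL665-labeled anti-TNF-alpha antibodies detecting cytokine secreted by THP-1 cells. Cells had been incubated with test compounds at 37 C for 17 hrs beforehand.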

[18] = qHTS assay for cell viability of HEK293 cells (AID 743288); conditions: ATP luminescence (CellTiter-Glo), 18 h, stronger effect = lower value; also: nearly all actives have a fitted effect of over 50% in size
Outline: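 Luminescent ATP quantitation served as the viability read-out. Cells (parental HEK293, 2,000/well) received compounds after at least 5 h at 37 C and were exposed for 18 h before a 30 min room-temperature reagent step.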

[19] = biological target: Nuclear receptor subfamily 1 group I member 2 (Rattus norvegicus) (UniProt Q9R1A7); assay: qHTS assay for small molecule activators of the rat pregnane X receptor (rPXR) signaling pathway (AID 651751; call rule not given here); conditions: rPXR reporter cells, luciferase (One-Glo), 24 h
Nuclear receptor subfamily 1 group I member 2 (Rattus norvegicus), sequence (Q9R1A7 whole entry, looked up): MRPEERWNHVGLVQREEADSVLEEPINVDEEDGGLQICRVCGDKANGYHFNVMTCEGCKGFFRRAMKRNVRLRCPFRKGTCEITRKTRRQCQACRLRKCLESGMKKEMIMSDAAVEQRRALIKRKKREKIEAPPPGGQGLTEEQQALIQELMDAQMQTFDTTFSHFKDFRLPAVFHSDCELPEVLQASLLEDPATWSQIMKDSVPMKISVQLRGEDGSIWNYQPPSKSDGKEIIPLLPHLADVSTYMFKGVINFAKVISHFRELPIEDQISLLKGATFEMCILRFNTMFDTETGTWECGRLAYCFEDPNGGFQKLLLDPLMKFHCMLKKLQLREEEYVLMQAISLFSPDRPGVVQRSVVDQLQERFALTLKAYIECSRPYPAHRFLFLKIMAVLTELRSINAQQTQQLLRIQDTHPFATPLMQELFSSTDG

[20] = Cell Viability - SK-N-SH (AID 435; calls by dose curve;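 also: potency is read from the fitted curve at half-maximal effect; compound exposure lasted 40 h at 37 °C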); conditions: SK-N-SH neuroblastoma cell viability qHTS
Outline: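 Human neuroblastoma line, 40 h exposure at 37 °C, ATP quantified via luciferase luminescence; DMSO and 100 uM tamoxifen define 0 and 100% inhibition for AC50 fitting.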

Row | Compound | outcome [1] | Potency [2] | Potency [3] | Potency [4] | Potency [5] | Potency [6] | Potency [7] | Potency [8] | Potency [9] | Potency [10] | Potency [11] | Potency [12] | max response [13] | Potency [14] | max response [15] | activity change % (negative = inhibition) [16] | outcome [17] | max response [18] | max response [19] | Potency [20]
1 | N#CC(O)c1ccccc1 (stereo not given) | inactive | inactive | inactive | inactive | inactive | inactive | inactive | inactive | inactive | inactive | inactive | inactive | -0.409% | inactive | -9.69% | 8.13% (inactive) | inactive | 2.16% (inactive) | 0.679% (inactive) | –
2 | CN(C)C(=O)Nc1cccc(C(F)(F)F)c1 | inactive | inactive | inactive | inactive | inactive | inactive | inactive | inactive | inactive | inactive | inactive | inactive | -22.3% and -23.1% | inactive | -7% and -2.56% | -7.4% (inactive) and -5.84% (inactive) | inactive | 3% (inactive) and -3.2% (inactive) | 16.9% (inactive) and 5.91% (inactive) | > 92 µM (inactive)
3 | ClC(Cl)c1ccccc1 | inactive | inactive | inactive | inactive | inactive | inactive | inactive | inactive | inactive | inactive | inactive | inactive | 1.37% | inactive | 4.33% | -1.09% (inactive) | inactive | -9.22% (inactive) | 3.54% (inactive) | > 92 µM (inactive)
4 | C=CC(=O)OCCN(C)C | inactive | inactive | inactive | inactive | inactive | inactive | inactive | inactive | inactive | inactive | inactive | inactive | -14.1% | inactive | -6.38% | -23.4% (inactive) | inactive | -6.86% (inactive) | 2.48% (inactive) | –
5 | Cc1ccc2c(c1N)C(=O)c1ccccc1C2=O | inactive | inactive | – | inactive | inactive | inactive | inactive | inactive | inactive | inactive | inactive | inactive | -11.3% and 17.2% | inactive | -0.33% and -4.6% | 1.36% (inactive) | – | -21.2% (inactive) and -23% (inactive) | – | > 92 µM (inactive)
6 | ClP(Cl)(Cl)(Cl)Cl | inactive | inactive | inactive | inactive | inactive | inactive | inactive | inactive | inactive | inactive | inactive | inactive | 5.7% | inactive | 4.58% | -5.32% (inactive) | inactive | -14.3% (inactive) | 0.805% (inactive) | –
7 | O=[N+]([O-])c1ccc(Cl)cc1 | – | inactive | inactive | inactive | inactive | inactive | inactive | inactive | inactive | inactive | inactive | inactive | -17.3% and -9.79% | inactive | -1.92% and -4.79% | 3.07% (inactive) and -2.63% (inactive) | inactive | 7.34% (inactive) and -5.17% (inactive) | 5.34% (inactive) and 1.87% (inactive) | > 92 µM (inactive)
8 | C=COC(C)=O | – | inactive | inactive | inactive | inactive | inactive | inactive | inactive | inactive | inactive | inactive | inactive | -12.6% | inactive | -12.3% | 0.373% (inactive) | inactive | -3.61% (inactive) | 2.31% (inactive) | –
9 | Cc1ccc(N=C=O)cc1N=C=O | inactive | inactive | inactive | inactive | inactive | inactive | inactive | inactive | inactive | inactive | inactive | inactive | -4.25% and -19.3% | inactive | 4.82% and -6.24% | -8.5% (inactive) | – | -9.26% (inactive) and -8.71% (inactive) | 5.64% (inactive) and 2.33% (inactive) | > 92 µM (inactive)

Reference: PubChem BioAssay (NCATS)
